Source: PubChem BioAssay

assay: viability profiling in RPMI8226 myeloma cells – cell-based, resazurin fluorescence, basal, 24 h, PK04 Diversity Set, profiling panel (AID 1180); conditions: higher = more signal;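 also: RPMI8826 multiple myeloma cell line at 5000 cells per well; test concentration not given here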

| SMILES | z-score |
| --- | --- |
| CC(C)OC(=O)C=C1C[C@@H](c2ccc(C#N)cc2)O[C@@H](c2ccc(C#N)cc2)O1 | -0.312 |
| CO[C@@H]1COC(=O)CC=C[C@@H](C)COC(=O)[C@H](COCc2ccccc2)NC(=O)CC=C[C@H]1C | 0.783 |
| CO[C@@H]1COC(=O)CC=C[C@@H](C)[C@@H]2C=C[C@H](O)[C@@H](COC(=O)CCC[C@H]1C)O2 | 0.401 |
| O=C1[C@H]2[C@H]3[C@H](O)[C@H](O)CC(=NO[C@@H]4O[C@H](CO)[C@@H](O)[C@H](O)[C@H]4O)[C@H]3CC[C@H]2C(=O)N1Cc1ccc2c(c1)OCO2 | 0.367 |
| C=CC[C@@H]1C=C[C@H](ON=Cc2ccc(C(=O)N3[C@H](c4ccc(C)cc4)[C@@H](C)CC[C@H]3C(=O)OC)cc2)[C@@H](CO)O1 | 0.0719 |
| COCCOC(=O)N1C(=O)[C@@]2(c3cc(C#Cc4ccc(OC)cc4)ccc31)[C@H](c1ccc(O)cc1)N1[C@H](c3ccccc3)[C@H](c3ccccc3)OC(=O)[C@H]1[C@@H]2C(N)=O | -2.3 |
| CC(C)(C)N1CC=CC23O[C@@H]4C=CCCOC(=O)C4[C@H]2C(=O)N(CCCCCO)[C@@H]3C1=O (some centres undefined) | 0.384 |
| COCCOC(=O)N1C(=O)[C@@]2(c3cc(C#Cc4ccc(OC)cc4)ccc31)[C@H](C(=O)N1CCN(c3ncccn3)CC1)[C@H]1C(=O)O[C@H](c3ccccc3)[C@H](c3ccccc3)N1[C@@H]2c1ccc(OCCO)cc1 | -0.0737 |
| COC(=O)[C@@H]1CC[C@H](C)[C@@H](c2ccc(C)cc2)N1C(=O)c1ccc(C=NOC(C)CN2CCCCc3nc(C)c(C)cc32)cc1 (some centres undefined) | -0.0629 |
